Measurements from PubChem BioAssay (NCATS).
Where “and” joins values, the source holds several entries; their conditions need not be identical. Identical values can stand only once. Results filed as inconclusive are left out. Calls of active or inactive are those of the source. Unless noted, calls come from the whole dose curve; as a rule, active = well fitted curve in the direction sought with a large enough effect; inconclusive = small, poorly fitted or top-dose-only effect, or another doubt; inactive = no such curve, though single readings can be large; an effect the other way counts as inactive or inconclusive.

What was measured:
[1] = Cell Viability - H-4-II-E (AID 543);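 note: cells exposed to compound for 40 hours; nearly all actives have a fitted effect of over 35% in size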; note: potency is the fitted concentration of half-maximal effect
Outline: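 Cells seeded at 1500 per well and rested 5 hr; compounds added; 40 hr incubation at 37 °C; CellTiter-Glo added, 20 min at room temperature; luminescence read. Hill-equation fits gave AC50.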

[2] = Cell Viability - SH-SY5Y (AID 544); conditions: SH-SY5Y neuroblastoma cell viability; viability change, negative = cytotoxic: at 92.2 µM (top of the series);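 note: cells exposed to compound for 40 hours; 0% = DMSO alone and -100% = 100 µM tamoxifen; nearly all actives have a fitted effect of over 55% in size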
Outline: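 Cells were plated at 1500 per well and allowed 5 hr at 37 °C. Compounds were added across a concentration range and incubated 40 hr at 37 °C. CellTiter-Glo was added for 20 min at room temperature before luminescence reading.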

[3] = Cellular Toxicity (caspase-3) SHSY5Y (AID 657)
Outline: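 Luminescent Caspase-Glo 3/7 read-out, 1 hr room temperature, follows 16 hours of compound treatment of SH-SY5Y cells at 37 °C. Normalization: DMSO basal, 10 uM staurosporine as 100%; AC50 values from Hill-equation concentration-response fits.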

[4] = Cell Viability - LYMP2-001 (AID 921);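 note: 0% = DMSO only and full inhibition = tetraoctylammonium bromide control wells; nearly all actives have a fitted effect of over 70% in size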
Outline: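 Cellular ATP loss read by luciferase luminescence after 24 h compound exposure at 37 C in complete medium. LYMP2-001 lymphoblastoid cells, 2500/well; qHTS concentration-response data fitted with Hill equation for AC50.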

[5] = MultiTox-Fluor Cytotoxicity Assay - LYMP1-003 - Live Cells (AID 962);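 note: 0% = DMSO only and full loss = 92 µM tetraoctylammonium bromide; cytotoxic hits lower the live-cell protease signal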
Outline: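 Acute cytotoxicity is scored as a drop in live-cell protease activity in human lymphoblastoid LYMP1-003 cells after 16 hr compound exposure at 37 C. AC50 values come from Hill-equation modelling of concentration-response data.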

[6] = Cell Viability - LYMP2-004 (AID 966);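 note: plate controls were DMSO only for no effect and tetraoctylammonium bromide control for full effect; nearly all actives have a fitted effect of over 65% in size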
Outline: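 qHTS cytotoxicity: human lymphoblastoid line, 24 hr compound treatment, 37 C, complete medium. Viability read as cellular ATP via luciferase luminescence; tetraoctylammonium bromide served as positive control.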

[7] = Cell Viability - LYMP2-005 (AID 967);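 note: plate controls were DMSO only for no effect and 92 µM tetraoctylammonium bromide control for full effect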
Outline: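 LYMP2-005 human lymphoblastoid cells (2500/well) were treated with compounds for 24 h at 37 C. Intracellular ATP was then measured by CellTiter-Glo luminescence after 30 min at room temperature. AC50 values came from Hill-equation fits of qHTS concentration-response data.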

[8] = Cell Viability - LYMP2-013 (AID 970);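 note: 0% = DMSO only and full inhibition = tetraoctylammonium bromide control; nearly all actives have a fitted effect of over 55% in size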
Outline: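 Cytotoxicity is scored as a concentration-dependent drop in intracellular ATP in human lymphoblastoid cells after 24 hr compound exposure at 37 C. ATP is quantified by luciferase luminescence, and AC50 values come from Hill-equation modeling.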

[9] = Cell Viability - LYMP2-025 (AID 976);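 note: plate controls were DMSO only for no effect and tetraoctylammonium bromide control for full effect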
Outline: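 Acute cytotoxicity is scored as a concentration-dependent fall in intracellular ATP, measured by luciferase luminescence, in human lymphoblastoid LYMP2-025 cells exposed to compound for 24 hours at 37 C. AC50 values come from standard Hill fits.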

[10] = Cell Viability - LYMP2-007 (AID 979);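 note: cells exposed to compound for 24 h before reading; 0% = DMSO only and the negative end = 92 µM tetraoctylammonium bromide; nearly all actives have a fitted effect of over 60% in size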
Outline: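 Cells are seeded at 2500 per well and rested 5 hr. Compounds are then added over a concentration series for 24 hr at 37 C. CellTiter-Glo is added for 30 min at room temperature before luminescence reading.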

[11] = Cell Viability - LYMP2-012 (AID 982);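 note: cellular ATP by luciferase luminescence where a drop means cytotoxicity; cells exposed to compound for one day before reading; 0% = DMSO only and full loss = 92 µM tetraoctylammonium bromide; nearly all actives have a fitted effect of over 55% in size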
[12] = Cell Viability - LYMP2-018 (AID 985);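 note: plate controls were DMSO only for no effect and tetraoctylammonium bromide at 92 µM for full effect; nearly all actives have a fitted effect of over 50% in size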
Outline: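 Seed 2500 lymphoblastoid cells per well, incubate 5 hr at 37 C, add compound and incubate 24 hr at 37 C, add CellTiter-Glo, wait 30 min at room temperature, then read luminescence.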

[13] = Cell Viability - LYMP2-026 (AID 989); note: % is set by controls: 0 for no effect and ±100 for the full control effect; nearly all actives have a fitted effect of over 50% in size
Outline: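 Cells are seeded at 2500 per well and held 5 hr at 37 C. Compounds are added in concentration series for 24 hr, then CellTiter-Glo reagent is applied and luminescence read.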

[14] = Cell Viability - LYMP1-002 - Assay at 40 hr (AID 994);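 note: 0% = DMSO only and full inhibition = 92 µM tetraoctylammonium bromide; nearly all actives have a fitted effect of over 60% in size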
Outline: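 Cells are plated at 2500 per well and rested 5 hr at 37 C. Compounds are added and incubated 40 hr at 37 C. CellTiter-Glo reagent is added for 30 min at room temperature before luminescence is read.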

[15] = qHTS assay for small molecule agonists of retinoid X receptor alpha signaling (AID 588544; calls by dose curve); conditions: HEK293T RXRa-UAS-bla, beta-lactamase reporter, 18 h; 530 nm emission
[16] = target: Retinoic acid receptor RXR-alpha (Homo sapiens) (UniProt P19793); assay: as above
Chain of Retinoic acid receptor RXR-alpha (Homo sapiens) (P19793 whole entry, looked up): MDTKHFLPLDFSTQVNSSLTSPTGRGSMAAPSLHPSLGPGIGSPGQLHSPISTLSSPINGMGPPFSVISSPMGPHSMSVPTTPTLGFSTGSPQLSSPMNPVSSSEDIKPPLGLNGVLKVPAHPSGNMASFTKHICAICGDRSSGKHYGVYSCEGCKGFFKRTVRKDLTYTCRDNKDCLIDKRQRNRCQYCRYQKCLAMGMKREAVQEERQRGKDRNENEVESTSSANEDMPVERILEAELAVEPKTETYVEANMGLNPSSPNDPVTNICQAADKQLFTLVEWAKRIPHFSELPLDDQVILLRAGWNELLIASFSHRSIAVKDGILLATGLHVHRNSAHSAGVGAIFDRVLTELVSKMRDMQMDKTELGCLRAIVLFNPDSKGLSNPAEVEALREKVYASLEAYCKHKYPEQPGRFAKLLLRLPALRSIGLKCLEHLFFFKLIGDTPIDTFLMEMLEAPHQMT

[17] = qHTS assay for small molecule antagonists of retinoid X receptor alpha signaling (AID 588546; active = well fitted inhibition curve with a large enough effect in the signal ratio, with a control signal flat, not every such curve was filed as active; the % refers to the signal ratio;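 note: cells stimulated with 9-cis-retinoic acid as agonist; % is set by controls: 0 for no effect and ±100 for the full control effect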); conditions: HEK293T RXRa-UAS-bla, beta-lactamase ratio, antagonist mode; measured here: W530 green channel, cytotoxicity proxy
Outline: (§1)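 Beta-lactamase reporter inhibition, read as CCF4 fluorescence ratio (ex 405, em 460/530 nm) after 2 h at RT. HEK293T UAS-bla cells, 2500/well, were stimulated with 9-cis-RA at 500 or 100 nM final alongside test compound for 18 h at 37 C.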

[18] = target: Retinoic acid receptor RXR-alpha (Homo sapiens) (UniProt P19793); assay: as above; conditions: HEK293T RXRa-UAS-bla, beta-lactamase ratio, antagonist mode
Outline: as §1

[19] = qHTS assay for small molecule agonists of the antioxidant response element (ARE) signaling pathway measured by Nrf2-dependant transcriptional activity (AID 720636; active = well fitted curve in the direction sought with a large enough effect in the repeat runs; an effect the other way counts as inactive or inconclusive; note: % of control where 0% means no effect)
Outline: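 Nrf2-dependent transcription read as ONE-Glo luciferase signal from ARE-luc HepG2 reporter cells after 16 hr compound treatment at 37 C, 5% CO2, in assay medium with 1% dialyzed FBS.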

[20] = qHTS assay for small molecule antagonists of the retinoid-related orphan receptor gamma (ROR-gamma) signaling pathway - cell viability counter screen (AID 720652; active = well fitted curve in the direction sought with a large enough effect in the repeat runs; an effect the other way counts as inactive or inconclusive;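 note: CHO reporter cells with doxycycline-induced ROR-gamma expression; compound exposure lasted 16 hr before ATP read; % is set by controls: 0 for no effect and ±100 for the full control effect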)
Outline: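 Steps: seed CHO cells bearing TET-inducible ROR and ROR response element-luciferase; rest 5 hr at 37 C; add compound, then doxycycline; incubate 16 hr; add CellTiter-Glo and read luminescence as ATP-based viability.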

COc1cc(-c2ccc(N)c(OC)c2)ccc1N
8.08% and -9.67%: max response [15]
inactive: Potency [1] | Potency [2] | outcome [3] | Potency [4] | outcome [5] | Potency [6] | Potency [7] | Potency [8] | Potency [9] | Potency [10] | Potency [11] | Potency [12] | Potency [13] | Potency [14] | outcome [16] | max response [18] -9.81% and -21.9% | Potency [19]
0.0176% and -5.1%: max response [17]

N#C/C(N)=C(/N)C#N
-2.22%: max response [17]
inactive: Potency [1] | Potency [2] | outcome [3] | Potency [4] | outcome [5] | Potency [6] | Potency [7] | Potency [8] | Potency [9] | Potency [10] | Potency [11] | Potency [12] | Potency [13] | Potency [14] | outcome [16] | max response [18] 2% | Potency [19] | Potency [20]
-4.63%: max response [15]

ClCc1ccccn1
3.04% and -6.39%: max response [17]
inactive: Potency [1] | Potency [2] | outcome [3] | Potency [4] | outcome [5] | Potency [6] | Potency [7] | Potency [8] | Potency [9] | Potency [10] | Potency [11] | Potency [12] | Potency [13] | Potency [14] | outcome [16] | max response [18] -12.8% and -17% | Potency [19] | Potency [20]
-5.13% and -0.246%: max response [15]

Cc1cc(Cl)ccc1O
-4.59%: max response [15]
inactive: Potency [1] | Potency [2] | outcome [3] | Potency [4] | outcome [5] | Potency [6] | Potency [7] | Potency [8] | Potency [9] | Potency [10] | Potency [11] | Potency [12] | Potency [13] | Potency [14] | outcome [16] | max response [18] -5.53% | Potency [19] | Potency [20]
-5.47%: max response [17]

COc1c(C(C)(C)C)cc([N+](=O)[O-])c(C)c1[N+](=O)[O-]
inactive: Potency [1] | Potency [2] | outcome [3] | Potency [4] | outcome [5] | Potency [6] | Potency [7] | Potency [8] | Potency [9] | Potency [10] | Potency [11] | Potency [12] | Potency [13] | Potency [14] | outcome [16] | max response [18] -14.3% | Potency [19] | Potency [20]
-1.47%: max response [17]
-3.49%: max response [15]

Cc1cc(-c2cc(C)c(N)c(C)c2)cc(C)c1N
inactive: Potency [1] | Potency [2] | outcome [3] | Potency [4] | outcome [5] | Potency [6] | Potency [7] | Potency [8] | Potency [9] | Potency [10] | Potency [11] | Potency [12] | Potency [13] | Potency [14] | outcome [16] | max response [18] -4.04% | Potency [19] | Potency [20]
-0.244%: max response [17]
-7.36%: max response [15]

O=[N+]([O-])c1ccc(Cl)c(Cl)c1Cl
3.54%: max response [15]
-8.55%: max response [17]
inactive: Potency [1] | Potency [2] | outcome [3] | Potency [4] | outcome [5] | Potency [6] | Potency [7] | Potency [8] | Potency [9] | Potency [10] | Potency [11] | Potency [12] | Potency [13] | Potency [14] | outcome [16] | max response [18] 7.17% | Potency [19] | Potency [20]

CC(C)OC(=O)Cc1ccccc1
-2.88%: max response [17]
1.88%: max response [15]
inactive: Potency [1] | Potency [2] | outcome [3] | Potency [4] | outcome [5] | Potency [6] | Potency [7] | Potency [8] | Potency [9] | Potency [10] | Potency [11] | Potency [12] | Potency [13] | Potency [14] | outcome [16] | max response [18] 8.61% | Potency [19] | Potency [20]

O=C(O)c1cc(Cl)ccc1Cl
-6.74%: max response [15]
-9.46%: max response [17]
inactive: Potency [1] | Potency [2] | outcome [3] | Potency [4] | outcome [5] | Potency [6] | Potency [7] | Potency [8] | Potency [9] | Potency [10] | Potency [11] | Potency [12] | Potency [13] | Potency [14] | outcome [16] | max response [18] -2.77% | Potency [19] | Potency [20]

CCCN(CCC)c1c([N+](=O)[O-])cc(C(F)(F)F)cc1[N+](=O)[O-]
inactive: Potency [1] | Potency [2] | outcome [3] | Potency [4] | outcome [5] | Potency [6] | Potency [7] | Potency [8] | Potency [9] | Potency [10] | Potency [11] | Potency [12] | Potency [13] | Potency [14] | outcome [16] | max response [18] 0.285% and -10.3% | Potency [19] | Potency [20]
-17.3% and 1.94%: max response [15]
-6.59% and -3.08%: max response [17]

Cc1cccc(C)c1N
inactive: Potency [1] | Potency [2] | outcome [3] | Potency [4] | outcome [5] | Potency [6] | Potency [7] | Potency [8] | Potency [9] | Potency [10] | Potency [11] | Potency [12] | Potency [13] | Potency [14] | outcome [16] | max response [18] 17.5% | Potency [19]
-2.21%: max response [15]
-4.18%: max response [17]

CN(C)C(=O)Cl
-5.01%: max response [15]
inactive: Potency [1] | Potency [2] | outcome [3] | Potency [4] | outcome [5] | Potency [6] | Potency [7] | Potency [8] | Potency [9] | Potency [10] | Potency [11] | Potency [12] | Potency [13] | Potency [14] | outcome [16] | max response [18] 8.18% | Potency [19] | Potency [20]
3.53%: max response [17]

Clc1cccc(Cl)c1Cl
4.23% and 3.5%: max response [15]
inactive: Potency [1] | Potency [2] | outcome [3] | Potency [4] | outcome [5] | Potency [6] | Potency [7] | Potency [8] | Potency [9] | Potency [10] | Potency [11] | Potency [12] | Potency [13] | Potency [14] | outcome [16] | max response [18] 1.17% and -4.41% | Potency [19] | Potency [20]
3.05% and -10.8%: max response [17]

Nc1ccc([N+](=O)[O-])cc1[N+](=O)[O-]
-7.45%: max response [15]
inactive: Potency [2] | outcome [3] | Potency [4] | outcome [5] | Potency [6] | Potency [7] | Potency [8] | Potency [9] | Potency [10] | Potency [11] | Potency [12] | Potency [13] | Potency [14] | outcome [16] | Potency [19] | Potency [20]
active: Potency [1] 20 µM
